Among the data in the antibiotic and cytotoxicity screens of Wong et al. (2023) are cytotoxicity call values, retold here.

The structures appear in SMILES notation. The whole screen tested about 39,000 compounds, of which about 1,500 (3.8%) were called active. Shown is part of a subset that was picked to be rich in actives.

For the test, the system named is HSkMC (human skeletal muscle cells). The experiment in a line: cytotoxicity call (relative viability < 0.9). The settings on record: 10 µM.
Turning to `C[C@H]1CN([C@@H](C)CO)C(=O)c2cccc(NC(=O)CCCCCC(=O)Nc3ccccc3N)c2O[C@H]1CN(C)Cc1ccc(Cl)c(Cl)c1`, the cytotoxicity call is “active”.

With `C[C@@H]1CN([C@H](C)CO)C(=O)c2cc(NC(=O)Nc3ccc(C(F)(F)F)cc3)ccc2O[C@H]1CN(C)C(=O)Nc1ccc(F)cc1`, the cytotoxicity call was “inactive”.

With `C[C@H](CO)N1C[C@H](C)[C@@H](CN(C)C(=O)NC2CCCCC2)Oc2ccc(NC(=O)CCN3CCOCC3)cc2C1=O`, the cytotoxicity call is “inactive”. As to `COc1ccccc1-c1cccc(-c2nc(C(=O)NCc3ccncc3)cc3c2[C@@H](CCO)N([S@](=O)C(C)(C)C)C3)c1`, the cytotoxicity call was “inactive”. For `CCOc1ccc(S(N)(=O)=O)cc1`, the cytotoxicity call is “inactive”. With `C[C@@H]1CN([C@H](C)CO)C(=O)c2cc(NC(=O)Nc3ccc(C(F)(F)F)cc3)ccc2O[C@@H](C)CCCCO[C@H]1CN(C)Cc1ccc2c(c1)OCO2`, the cytotoxicity call was “active”.

`C[C@@H]1CN([C@H](C)CO)C(=O)Cc2cc(NS(=O)(=O)c3ccc(Cl)cc3)ccc2O[C@H]1CN(C)Cc1ccc(Cl)c(Cl)c1`: the cytotoxicity call is “active”. On to `C[C@@H]1CCCCO[C@@H](CN(C)Cc2ccc(Cl)c(Cl)c2)[C@H](C)CN([C@@H](C)CO)C(=O)c2cc(NS(=O)(=O)c3ccc(F)cc3)ccc2O1`, for which the cytotoxicity call was “active”. In the case of `C[C@H](CO)N1C[C@H](C)[C@H](CN(C)C(=O)Nc2cccc3ccccc23)Oc2ccc(NC(=O)Nc3ccccc3)cc2C1=O` it was “inactive”; in that of `CC(C)NC(=O)Nc1ccc2c(c1)CC(=O)N([C@H](C)CO)C[C@@H](C)[C@H](CN(C)C(=O)Nc1ccc3c(c1)OCO3)O2`, “inactive”; in that of `COc1ccc(S(=O)(=O)N(C)C[C@H]2OCCCC[C@H](C)Oc3ccc(NC(=O)c4ccccc4)cc3C(=O)N([C@@H](C)CO)C[C@H]2C)cc1`, “inactive”.

With `COc1ccc(S(=O)(=O)N2C[C@H](O)COC[C@@H]3O[C@H](CC(=O)N[C@@H]4CCN(Cc5ccccc5)C4)CC[C@H]32)cc1`, the cytotoxicity call is “inactive”. For the compound `Cc1ccc(S(=O)(=O)Nc2ccc3c(c2)C(=O)N([C@H](C)CO)C[C@H](C)[C@H](CN(C)S(C)(=O)=O)O3)cc1`, the cytotoxicity call was “inactive”. For the compound `C[C@H]1CN([C@@H](C)CO)C(=O)c2ccccc2-c2ccccc2CO[C@@H]1CN(C)Cc1cccc(C(F)(F)F)c1`, the cytotoxicity call is “inactive”. Regarding `COc1ccc(CN(C)C[C@@H]2OCCCC[C@@H](C)Oc3ccc(NC(=O)Nc4cccc5ccccc45)cc3C(=O)N([C@@H](C)CO)C[C@H]2C)cc1`, the cytotoxicity call is “active”. Turning to `CCc1ccc(NC(=S)Nc2ccccc2C(C)C)cc1`, the cytotoxicity call is “inactive”.

On to `COc1ccc([Si](C)(C)[C@@H]2[C@@H](CC(=O)N3Cc4ccccc4C[C@H]3CO)O[C@]3(C(=O)N(Cc4ccc(I)cc4)c4ccccc43)[C@H]2C)cc1`, for which the cytotoxicity call was “inactive”.

Consider `O=C(C[C@H]1CC[C@@H](NC(=O)Cc2ccccn2)[C@@H](CO)O1)NCCCN1CCOCC1`, for which the cytotoxicity call was “inactive”.

As to `Cc1ccc(S(=O)(=O)Nc2ccc3c(c2)CC(=O)N([C@H](C)CO)C[C@H](C)[C@@H](CN(C)Cc2ccc(-c4ccccc4)cc2)O3)cc1`, the cytotoxicity call was “inactive”. Next, `Cc1cccc[n+]1C`: “inactive”; `C[C@H]1CCCCO[C@@H](CN(C)Cc2ccc(C(F)(F)F)cc2)[C@@H](C)CN([C@@H](C)CO)C(=O)c2cc(NC(=O)Nc3ccc(C(F)(F)F)cc3)ccc2O1`: “active”; `CN(C)CC#Cc1ccc([C@H]2[C@@H](CO)N3CCCCN(C(=O)CN(C)C)C[C@@H]23)cc1`: “inactive”. As for `C[C@@H]1CCCCO[C@@H](CN(C)C(=O)c2ccccc2)[C@@H](C)CN([C@H](C)CO)C(=O)c2cc(NC(=O)Nc3ccc(F)cc3)ccc2O1`, the cytotoxicity call was “inactive”. Take `COc1ccc(NC(=O)Nc2ccc3c(c2)C(=O)N([C@@H](C)CO)C[C@@H](C)[C@@H](CN(C)Cc2ccc(Cl)c(Cl)c2)OCCCC[C@H](C)O3)cc1`: the cytotoxicity call is “inactive”.

With `C[C@@H]1CN([C@H](C)CO)C(=O)c2cc(NC(=O)Nc3ccc4c(c3)OCO4)ccc2O[C@@H](C)CCCCO[C@H]1CN(C)S(=O)(=O)c1cccs1`, the cytotoxicity call was “inactive”.

In the case of `COc1ccccc1C#Cc1ccc2c(c1)O[C@@H](CN(C)Cc1ccncc1)[C@@H](C)CN([C@@H](C)CO)S2(=O)=O`, the cytotoxicity call is “inactive”.

Regarding `C[C@@H]1CN([C@@H](C)CO)C(=O)c2cc(NC(=O)Nc3ccc(C(F)(F)F)cc3)ccc2O[C@H]1CN(C)Cc1ccc(C(=O)Nc2ccccc2N)cc1`, the cytotoxicity call was “inactive”. With `Cc1noc(C)c1S(=O)(=O)Nc1ccc2c(c1)CC(=O)N([C@@H](C)CO)C[C@H](C)[C@H](CN(C)S(C)(=O)=O)O2`, the cytotoxicity call is “inactive”. `COc1ccc(NC(=O)Nc2ccc3c(c2)C(=O)N([C@@H](C)CO)C[C@H](C)[C@@H](CN(C)C(=O)Nc2ccc(F)cc2)OCCCC[C@H](C)O3)cc1`: the cytotoxicity call was “inactive”. Regarding `COc1ccc(S(=O)(=O)N(C)C[C@@H]2Oc3cc(C4=CCCC4)ccc3S(=O)(=O)N([C@H](C)CO)C[C@@H]2C)cc1`, the cytotoxicity call was “inactive”. For the compound `CC(C)(C)OC(=O)N[C@H]1CCCCC/C=C\[C@@H]2C[C@@]2(C(=O)NS(=O)(=O)C2CC2)NC(=O)[C@@H]2C[C@@H](OC(=O)N3Cc4cccc(F)c4C3)CN2C1=O`, the cytotoxicity call was “inactive”. In the case of `CC(C)NC(=O)Nc1ccc2c(c1)C(=O)N([C@@H](C)CO)C[C@H](C)[C@H](CN(C)S(=O)(=O)c1cccs1)O2` it was “inactive”; in that of `C[C@@H]1CN([C@@H](C)CO)C(=O)c2cc(NS(=O)(=O)c3ccc(Cl)cc3)ccc2O[C@H]1CN(C)Cc1ccc(-c2ccccc2)cc1`, “active”. As to `C[C@H]1CN([C@@H](C)CO)C(=O)c2cccc(NC(=O)Nc3ccc(C(F)(F)F)cc3)c2O[C@@H]1CN(C)Cc1ccc(-c2ccccc2)cc1`, the cytotoxicity call was “inactive”. For `CC[C@@H](C)N[C@H]1CCS(=O)(=O)C1`, the cytotoxicity call was “inactive”. Take `COc1ccc(NC(=O)N(C)C[C@H]2OCCCC[C@@H](C)Oc3ccc(NS(=O)(=O)c4ccc(F)cc4)cc3C(=O)N([C@@H](C)CO)C[C@H]2C)cc1`: the cytotoxicity call is “inactive”.

As to `C[C@@H]1CN([C@@H](C)CO)C(=O)Cc2cc(NC(=O)Nc3ccc(C(F)(F)F)cc3)ccc2O[C@H]1CN(C)S(C)(=O)=O`, the cytotoxicity call is “inactive”. `Nc1ccc(-n2cc(CCC(=O)NO)nn2)cc1`: the cytotoxicity call was “inactive”.
